Test results taken from PubChem BioAssay.
Results filed as inconclusive are left out. Activity calls are given as the source filed them.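 How the source made its calls, unless noted: active means normalized viability below 100% at a tested concentration; inactive means the rest.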

How the values were obtained:
[1] = growth inhibition of DIPG glioma cells, dose response, cell-based, SU-DIPG-XVII, MIPE5.0, CellTiter-Glo, qHTS (AID 1347060; cut-off not given, nearly all actives have AC50 up to about 26 µM;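 on AC50: cells exposed to compound for 48 hours before viability readout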); settings: SU-DIPG-XVII viability, CellTiter-Glo ATP luminescence
[2] = growth inhibition of DIPG glioma cells, dose response, cell-based, JHH-DIPG-1, MIPE4.0, CellTiter-Glo, qHTS (AID 1347062; cut-off not given, nearly all actives have AC50 up to about 27 µM;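 on AC50: cells exposed to compound for two days before readout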); settings: JHH-DIPG-1 viability, CellTiter-Glo ATP luminescence
[3] = growth inhibition of DIPG glioma cells, dose response, cell-based, SU-DIPG-IV, MIPE4.0, CellTiter-Glo, qHTS (AID 1347063; cut-off not given, nearly all actives have AC50 up to about 30 µM;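 further: compound exposure lasted 48 hours before the viability readout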); settings: SU-DIPG-IV viability, CellTiter-Glo ATP luminescence
[4] = viability loss in pontine glioma line – cell-based, SU-DIPG-XXV, MIPE5.0, CellTiter-Glo, qHTS, dose response (AID 1347065; cut-off not given, nearly all actives have AC50 up to about 26 µM;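 further: cells exposed to compound for 48 hours before ATP readout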); settings: CellTiter-Glo ATP luminescence
[5] = SU-DIPG-VI glioma cell viability, MIPE4.0 library, CellTiter-Glo luminescence, qHTS (AID 1347066; cut-off not given, nearly all actives have AC50 up to about 30 µM;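 further: cells exposed to compound for 48 hours before readout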); settings: CellTiter-Glo ATP luminescence
[6] = JHH-DIPG-1 glioma cell viability, MIPE5.0 library, CellTiter-Glo luminescence, qHTS (AID 1347067; cut-off not given, nearly all actives have AC50 up to about 26 µM;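 further: cells exposed to compound for 48 hours before readout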); settings: JHH-DIPG-1 glioma viability, CellTiter-Glo ATP luminescence
[7] = sensitizers of A549 cells to miR-34 induction, primary screen, imaging, A549 dox-inducible miR-34, nuclei and caspase counts (AID 1347080;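 active means compounds whose cell count with miR-34 switched on is under 0.7 times the count with it off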); settings: A549 miR-34 inducible, Hoechst nuclei count, 48 h
[8] = survival rescue of mitochondrial mutant cells in low glucose, primary screen, MELAS cybrids, Rieske KO mouse fibroblasts, CellTiter-Glo (AID 1508586;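 active means mean z-score across replicates of 1.96 or higher in either the MELAS or the Rieske mutant cell line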;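 further: z relative to plate mean and SD of compound and empty wells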)
[9] = ovarian cancer cell viability with rucaparib, profiling panel, oncology-focused library, rucaparib conditional (AID 1508598); settings: patient-derived ovarian cancer cells, CellTiter-Glo viability, 144 h, stronger effect = lower value
[10] = modifiers of HSF1 nuclear foci, imaging, Selleck Cancer Library (AID 1347162; in the data active means plate-normalised HSF1 focus index below about 0.46); settings: human cells, at 10 µM; SSMD: measured here: HSF1 foci SSMD mean; cell count: measured here: cell number; plate-normalised HSF1 focus index: stronger effect = lower value
[11] = SU-DIPG-XXV glioma cell viability, MIPE5.0 library, qHTS (AID 1347068; cut-off not given, nearly all actives have IC50 up to about 30 µM;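 on IC50: cells exposed to compound for 48 hours before viability readout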)
[12] = stronger effect = lower value, cell number ratio, induced over uninduced
[13] = measured here: relative caspase fold change +Dox/-Dox
[14] = measured here: total cells with miR-34 induction, stronger effect = lower value
[15] = measured here: total cells without miR-34 induction
[16] = MELAS cybrid survival, CellTiter-Glo 48 h, stronger effect = higher value
[17] = Rieske KO mouse fibroblast survival, CellTiter-Glo 72 h
[18] = at 0.000305 µM, OCI-C5x cells, with rucaparib 10 µM, 100% = cells with rucaparib alone
[19] = at 0.000305 µM, OCI-C5x cells, without rucaparib
[20] = at 0.000305 µM, OCI-P5x cells, with rucaparib 20 µM, 100% = cells with rucaparib alone
[21] = at 0.000305 µM, OCI-P5x cells, without rucaparib
[22] = at 0.00122 µM, OCI-C5x cells, with rucaparib 10 µM, 100% = cells with rucaparib alone
[23] = at 0.00122 µM, OCI-C5x cells, without rucaparib
[24] = at 0.00122 µM, OCI-P5x cells, with rucaparib 20 µM, 100% = cells with rucaparib alone
[25] = at 0.00122 µM, OCI-P5x cells, without rucaparib
[26] = at 0.00488 µM, OCI-C5x cells, with rucaparib 10 µM, 100% = cells with rucaparib alone
[27] = at 0.00488 µM, OCI-C5x cells, without rucaparib
[28] = at 0.00488 µM, OCI-P5x cells, with rucaparib 20 µM, 100% = cells with rucaparib alone
[29] = at 0.00488 µM, OCI-P5x cells, without rucaparib
[30] = at 0.0195 µM, OCI-C5x cells, with rucaparib 10 µM, 100% = cells with rucaparib alone
[31] = at 0.0195 µM, OCI-C5x cells, without rucaparib
[32] = at 0.0195 µM, OCI-P5x cells, with rucaparib 20 µM, 100% = cells with rucaparib alone
[33] = at 0.0195 µM, OCI-P5x cells, without rucaparib
[34] = at 0.0781 µM, OCI-C5x cells, with rucaparib 10 µM, 100% = cells with rucaparib alone
[35] = at 0.0781 µM, OCI-C5x cells, without rucaparib
[36] = at 0.0781 µM, OCI-P5x cells, with rucaparib 20 µM, 100% = cells with rucaparib alone
[37] = at 0.0781 µM, OCI-P5x cells, without rucaparib
[38] = at 0.313 µM, OCI-C5x cells, with rucaparib 10 µM, 100% = cells with rucaparib alone
[39] = at 0.313 µM, OCI-C5x cells, without rucaparib
[40] = at 0.313 µM, OCI-P5x cells, with rucaparib 20 µM, 100% = cells with rucaparib alone
[41] = at 0.313 µM, OCI-P5x cells, without rucaparib
[42] = at 1.25 µM, OCI-C5x cells, with rucaparib 10 µM, 100% = cells with rucaparib alone
[43] = at 1.25 µM, OCI-C5x cells, without rucaparib
[44] = at 1.25 µM, OCI-P5x cells, with rucaparib 20 µM, 100% = cells with rucaparib alone
[45] = at 1.25 µM, OCI-P5x cells, without rucaparib
[46] = at 5 µM, OCI-C5x cells, with rucaparib 10 µM, 100% = cells with rucaparib alone
[47] = at 5 µM, OCI-C5x cells, without rucaparib
[48] = at 5 µM, OCI-P5x cells, with rucaparib 20 µM, 100% = cells with rucaparib alone
[49] = at 5 µM, OCI-P5x cells, without rucaparib

C#Cc1cccc(Nc2ncnc3cc(OCCOC)c(OCCO)cc23)c1
inactive: outcome [5] | fold change [7, 12] 0.787 | z-score [8, 16] -0.467 | viability [9, 18] 118% | viability [9, 19] 140% | viability [9, 20] 109% | viability [9, 21] 119% | viability [9, 22] 113% | viability [9, 23] 143% | viability [9, 24] 109% | viability [9, 25] 114% | viability [9, 26] 119% | viability [9, 27] 127% | viability [9, 28] 106% | viability [9, 29] 109% | viability [9, 30] 108% | viability [9, 31] 120% | viability [9, 32] 103% | viability [9, 33] 107% | viability [9, 34] 113% | viability [9, 35] 129% | viability [9, 37] 106% | viability [9, 39] 102% | viability [9, 41] 100%
active: AC50 [1] 11.8 µM | AC50 [2] 6.62 µM | AC50 [3] 2.96 µM | AC50 [4] 7.42 µM | AC50 [6] 2.63 µM | viability [9, 36] 96.3% | viability [9, 38] 100% | viability [9, 40] 97.1% | viability [9, 42] 78.3% | viability [9, 43] 95.1% | viability [9, 44] 85.9% | viability [9, 45] 93.4% | viability [9, 46] 54.8% | viability [9, 47] 52.7% | viability [9, 48] 68.7% | viability [9, 49] 64.5%
3380: cell count [7, 15]
2660: cell count [7, 14]
-0.287: z-score [8, 17]
0.554: fold change [7, 13]

C=CCn1c(=O)c2cnc(Nc3ccc(N4CCN(C)CC4)cc3)nc2n1-c1cccc(C(C)(C)O)n1
1100: cell count [7, 15]
1.66: z-score [8, 17]
active: AC50 [1] 4.17 µM | AC50 [2] 0.418 µM | AC50 [3] 11.8 µM | AC50 [4] 1.05 µM | viability [9, 20] 88.3% | viability [9, 21] 91.1% | viability [9, 25] 98.1% | viability [9, 29] 98.9% | viability [9, 32] 88.1% | viability [9, 33] 97.6% | viability [9, 35] 96.7% | viability [9, 36] 82.5% | viability [9, 37] 92.8% | viability [9, 38] 69.6% | viability [9, 39] 55.3% | viability [9, 40] 65.5% | viability [9, 41] 59.9% | viability [9, 42] 54.7% | viability [9, 43] 40.2% | viability [9, 44] 45.8% | viability [9, 45] 23.7% | viability [9, 46] 35.9% | viability [9, 47] 25.1% | viability [9, 48] 14.5% | viability [9, 49] 7.98%
1400: cell count [7, 14]
0.673: fold change [7, 13]
6680: cell count [10]
1.04: SSMD [10]
inactive: fold change [7, 12] 1.27 | plate-normalised HSF1 focus index [10] 1.07 | z-score [8, 16] 0.245 | viability [9, 18] 126% | viability [9, 19] 107% | viability [9, 22] 122% | viability [9, 23] 109% | viability [9, 24] 102% | viability [9, 26] 121% | viability [9, 27] 107% | viability [9, 28] 102% | viability [9, 30] 120% | viability [9, 31] 102% | viability [9, 34] 104%

CCOC(=O)[C@H]1O[C@@H]1C(=O)N[C@@H](CC(C)C)C(=O)NCCC(C)C
0.856: fold change [7, 13]
inactive: outcome [1] | outcome [2] | outcome [3] | outcome [4] | outcome [6] | fold change [7, 12] 0.97
4800: cell count [7, 15]
4650: cell count [7, 14]

COc1ccc(F)c(F)c1C(=O)c1cnc(NC2CCN(S(C)(=O)=O)CC2)nc1N
inactive: outcome [5] | fold change [7, 12] 0.981
1770: cell count [7, 15]
-3.07: z-score [8, 17]
0.805: fold change [7, 13]
1740: cell count [7, 14]
active: AC50 [1] 1.86 µM | AC50 [2] 2.64 µM | AC50 [3] 1.18 µM | AC50 [4] 2.09 µM | AC50 [6] 3.72 µM | IC50 [11] 1.86 µM | z-score [8, 16] 2.86

CNC(=O)c1ccc(N2C(=S)N(c3ccc(C#N)c(C(F)(F)F)c3)C(=O)C2(C)C)cc1F
0.472: SSMD [10]
inactive: outcome [1] | outcome [2] | outcome [3] | outcome [4] | outcome [5] | outcome [6] | outcome [11] | fold change [7, 12] 0.873 | plate-normalised HSF1 focus index [10] 1.02 | z-score [8, 16] -0.357 | viability [9, 18] 110% | viability [9, 22] 110% | viability [9, 26] 110% | viability [9, 30] 113% | viability [9, 34] 108% | viability [9, 35] 102% | viability [9, 38] 108% | viability [9, 40] 102% | viability [9, 42] 117% | viability [9, 43] 104% | viability [9, 44] 102% | viability [9, 46] 127% | viability [9, 47] 108%
7300: cell count [7, 14]
0.602: z-score [8, 17]
8360: cell count [7, 15]
6500: cell count [10]
active: viability [9, 19] 85.9% | viability [9, 20] 81% | viability [9, 21] 76.7% | viability [9, 23] 93.5% | viability [9, 24] 91.6% | viability [9, 25] 82% | viability [9, 27] 91.5% | viability [9, 28] 90.9% | viability [9, 29] 85% | viability [9, 31] 95.6% | viability [9, 32] 92.4% | viability [9, 33] 87.7% | viability [9, 36] 94.7% | viability [9, 37] 85.3% | viability [9, 39] 96.4% | viability [9, 41] 94.4% | viability [9, 45] 95.6% | viability [9, 48] 97.6% | viability [9, 49] 93.9%
1.28: fold change [7, 13]

CC(C)c1cnn2c(NCc3ccccc3)cc(NCCCCCCN)nc12
7920: cell count [7, 14]
0.679: fold change [7, 13]
8080: cell count [7, 15]
-0.75: z-score [8, 17]
inactive: fold change [7, 12] 0.98 | z-score [8, 16] -0.424
active: AC50 [1] 18.6 µM | AC50 [2] 20.9 µM | AC50 [3] 18.7 µM | AC50 [4] 18.6 µM | AC50 [5] 23.5 µM | AC50 [6] 26.3 µM | IC50 [11] 23.5 µM
